The values that follow come from PubChem BioAssay (NCATS).

Records with an inconclusive call do not appear. A call without a number means that no potency is given here. Calls of active or inactive are those of the source. Calls follow the shape of the dose curve; as a rule, active = well fitted curve in the direction sought with a large enough effect; inconclusive = small, poorly fitted or top-dose-only effect, or another doubt; inactive = no such curve, though single readings can be large; an effect the other way counts as inactive or inconclusive.

The target of assay [1] is Methanococcus maripaludis chaperonin (MmCpn) (UniProt Q6LX38). In words: High-Throughput Screening for Modulators of Cytosolic Chaperonin Activity: MmCpn Primary Screen (AID 488978).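 Also: 50 nM MmCpn enzyme hydrolysing 30 µM ATP at 37 °C.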 In outline: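 MmCpn at 50 nM final was preincubated 5 min at RT with compound. ATP was then added at 30 uM final for 10 min at 37 C. ADP formed was detected by Transcreener HTRF (665/590 nm).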
Methanococcus maripaludis chaperonin (MmCpn), sequence (Q6LX38 1-543): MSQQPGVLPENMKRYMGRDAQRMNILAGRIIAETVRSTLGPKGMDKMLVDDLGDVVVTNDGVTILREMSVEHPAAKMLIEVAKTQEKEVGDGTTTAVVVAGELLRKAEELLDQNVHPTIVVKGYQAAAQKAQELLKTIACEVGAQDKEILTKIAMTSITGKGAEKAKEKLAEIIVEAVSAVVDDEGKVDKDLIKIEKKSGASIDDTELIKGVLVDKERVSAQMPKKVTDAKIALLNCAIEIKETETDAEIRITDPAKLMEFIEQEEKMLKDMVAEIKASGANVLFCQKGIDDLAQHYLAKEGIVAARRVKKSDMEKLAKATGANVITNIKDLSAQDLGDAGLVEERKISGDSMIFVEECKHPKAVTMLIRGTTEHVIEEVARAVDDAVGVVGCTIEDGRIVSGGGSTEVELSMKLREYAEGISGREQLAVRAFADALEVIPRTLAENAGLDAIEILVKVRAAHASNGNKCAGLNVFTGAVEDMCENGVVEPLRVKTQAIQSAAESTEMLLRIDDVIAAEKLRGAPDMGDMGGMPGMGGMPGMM

Assay [2] deals with D(1A) dopamine receptor (Homo sapiens) (UniProt P21728). Kind of assay: HTS Assay for Allosteric Agonists of the Human D1 Dopamine Receptor: Primary Screen for Agonists (AID 488981). An outline of the steps: (§1)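 Tetracycline-induced HEK293 T-REx cells force-coupled to calcium signalling were incubated overnight at 30 C and dye-loaded at room temperature. Calcium flux over 180 s after compound addition flagged agonists; a further 180 s read after EC20 dopamine flagged potentiators.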
D(1A) dopamine receptor (Homo sapiens), sequence (P21728 whole entry, looked up): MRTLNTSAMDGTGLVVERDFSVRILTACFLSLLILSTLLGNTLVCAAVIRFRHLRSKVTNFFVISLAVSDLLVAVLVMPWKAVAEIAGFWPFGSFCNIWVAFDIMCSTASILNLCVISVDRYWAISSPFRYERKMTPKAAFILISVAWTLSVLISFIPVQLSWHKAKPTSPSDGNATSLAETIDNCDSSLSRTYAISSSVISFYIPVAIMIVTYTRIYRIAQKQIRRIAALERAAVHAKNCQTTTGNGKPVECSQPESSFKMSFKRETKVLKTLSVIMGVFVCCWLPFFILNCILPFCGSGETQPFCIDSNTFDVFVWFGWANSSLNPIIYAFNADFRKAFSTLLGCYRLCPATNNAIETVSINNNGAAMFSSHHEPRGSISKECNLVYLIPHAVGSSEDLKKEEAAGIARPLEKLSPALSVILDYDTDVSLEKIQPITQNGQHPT

Assay [3] shares this target. Kind of assay: HTS Assay for Allosteric Agonists of the Human D1 Dopamine Receptor: Primary Screen for Potentiators (AID 488982). An outline of the steps: as §1
The target is the same in assay [4]. Kind of assay: HTS Assay for Allosteric Agonists of the Human D1 Dopamine Receptor: Primary Screen for Antagonists (AID 488983).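 Also: calcium flux response to an EC80 dopamine challenge measured with no-wash dye; nearly all actives have a fitted effect of over 65% in size.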 An outline of the steps:
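Tetracycline-induced HEK293 T-REx D1 line, force-coupled to calcium flux, read with no-wash calcium dye. Compound added after 10 s baseline, read 180 s for agonism, then EC80 dopamine added and read a further 180 s.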

A short description of assay [5]: Validation screen for small molecules that induce genotoxicity in human embryonic kidney (HEK293T) cells expressing luciferase-tagged ELG1 (AID 493106). Also: potency is read from the fitted curve at half-maximal effect. Conditions: luminescence. In outline:
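HEK293T cells expressing luciferase-tagged ELG1, 2,000 cells/well, exposed to compound 16 hr at 37 °C, 5% CO2. Luciferase read after ONE-Glo, 30 min at room temperature; increased signal indicates genetic stress.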

In assay [6] the target is Tyrosyl-DNA phosphodiesterase 1 (Homo sapiens) (UniProt Q9NUW8). Kind of assay: Confirmation Assay for Inhibitors of Tyrosyl-DNA Phosphodiesterase (TDP1) (AID 489007). Also: potency is read from the fitted curve at half-maximal effect; nearly all actives have a fitted effect of over 40% in size. Conditions: recombinant human TDP1 enzymatic activity, dose-response. In outline: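 Recombinant human Tdp1 (1 nM final), expressed in E. coli, preincubated 15 min with compound. Then 15 nM 5'-biotin/3'-phosphotyrosine-FITC DNA substrate added for 5 min at room temperature. AlphaScreen beads (10 ug/ml) added for 10 min; cleavage gives signal loss.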
Tyrosyl-DNA phosphodiesterase 1 (Homo sapiens), sequence (Q9NUW8 whole entry, looked up): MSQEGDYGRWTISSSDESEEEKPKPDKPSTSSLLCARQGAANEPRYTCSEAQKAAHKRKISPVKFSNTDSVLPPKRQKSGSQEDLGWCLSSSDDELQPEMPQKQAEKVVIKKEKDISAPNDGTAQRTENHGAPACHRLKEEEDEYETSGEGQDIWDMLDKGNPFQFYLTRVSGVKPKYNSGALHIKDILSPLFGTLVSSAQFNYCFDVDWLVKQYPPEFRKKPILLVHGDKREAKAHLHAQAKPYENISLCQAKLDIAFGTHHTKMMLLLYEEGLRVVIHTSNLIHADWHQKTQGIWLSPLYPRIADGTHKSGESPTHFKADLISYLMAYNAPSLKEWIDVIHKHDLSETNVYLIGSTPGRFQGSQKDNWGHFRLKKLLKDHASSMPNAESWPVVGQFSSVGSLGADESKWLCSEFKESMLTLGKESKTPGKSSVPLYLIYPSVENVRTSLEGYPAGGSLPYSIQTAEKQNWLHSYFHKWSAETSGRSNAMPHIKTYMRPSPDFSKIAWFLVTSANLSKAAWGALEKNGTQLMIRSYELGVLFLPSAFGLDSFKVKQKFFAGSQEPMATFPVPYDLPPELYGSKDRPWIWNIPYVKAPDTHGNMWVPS

Assay [7] addresses ATP-dependent 6-phosphofructokinase (Trypanosoma brucei brucei) (UniProt O15648). In words: qHTS Assay to Find Inhibitors of T. brucei phosphofructokinase: hit validation (AID 492961).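 Also: luminescence reports ADP formed as PFK phosphorylates fructose-6-phosphate with ATP; series mostly up to about 51 µM.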 In outline:
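Reaction: 0.1 M triethanolamine pH 8.0, 5 mM MgCl2, F6P 0.5 mM, ATP 0.1 mM, PFK 1.25 nM, 45 min RT. Read-out: ADP-Glo luminescence. Analysis: concentration-response fits, classed by r2 and efficacy.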
(In qHTS, concentration-response curves come from the screen itself.)

ATP-dependent 6-phosphofructokinase (Trypanosoma brucei brucei), sequence (O15648 whole entry, looked up): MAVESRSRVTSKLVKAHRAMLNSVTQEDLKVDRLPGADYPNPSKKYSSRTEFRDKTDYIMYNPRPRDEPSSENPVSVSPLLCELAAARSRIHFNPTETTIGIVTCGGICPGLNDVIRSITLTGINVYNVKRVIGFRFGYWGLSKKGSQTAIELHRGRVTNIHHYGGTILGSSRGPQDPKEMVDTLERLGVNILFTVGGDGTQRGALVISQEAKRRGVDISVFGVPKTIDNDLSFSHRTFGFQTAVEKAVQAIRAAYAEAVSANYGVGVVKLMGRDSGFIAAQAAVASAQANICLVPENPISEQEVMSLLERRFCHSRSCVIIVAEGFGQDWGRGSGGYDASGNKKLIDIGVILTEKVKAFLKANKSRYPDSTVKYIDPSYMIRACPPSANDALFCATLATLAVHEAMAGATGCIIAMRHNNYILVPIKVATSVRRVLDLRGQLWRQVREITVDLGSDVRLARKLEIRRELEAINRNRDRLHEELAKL

Turning to `Oc1ccc(/C=C/c2cc(O)cc(O)c2)cc1`, the call in assay [1], in assay [2], in assay [3] and in assay [4] was inactive. In addition, in assay [5], the Potency was 2.91 µM (active).

On to `Cn1nnnc1SCC1=C(C(=O)O)N2C(=O)[C@@H](NC(=O)[C@H](O)c3ccccc3)[C@H]2SC1`, for which, in assay [6], the Potency is 3.98 µM (active).

On to `C=Cc1ccc(S(=O)(=O)O)cc1`, for which the Potency in assay [6] is 12.6 µM (active).

Regarding `O=C1c2ccccc2C(=O)C1c1ccc(Cl)cc1`, the Potency entry in assay [7] was “inactive”.

Take `CNC(=O)C[C@@H](N)C(=O)N[C@@H](C(=O)N[C@@H]1C(=O)N2[C@@H]1SC(C)(C)[C@@H]2C(=O)O)c1ccc(O)cc1`: the Potency entry in assay [7] is “inactive”.

For the compound `CCc1ccc(S(=O)(=O)O)cc1`, the Potency entry in assay [7] is “inactive”.

Turning to `O=C(O)c1ccc(NC(=O)[C@H](Cc2ccc(O)cc2)NC(=O)c2ccccc2)cc1`, the Potency entry in assay [7] was “inactive”.

As for `OCl`, the Potency entry in assay [7] was “inactive”.

For the compound `O=C1N=C2SCCN2C(=O)C1Cc1ccc(Cl)cc1` (stereo not drawn), the Potency entry in assay [7] was “inactive”.

With `NCC(O)CC(=O)O` (stereo not drawn), the Potency entry in assay [7] was “inactive”.

Consider `N[C@H](CC(=O)O)C(=O)O`, for which, in assay [7], the Potency result was “inactive”.

For `O=c1n(CC2CO2)c(=O)n(CC2CO2)c(=O)n1CC1CO1` (stereo not drawn), the Potency result in assay [7] was “inactive”.

For `CC(C)c1nc(N(C)S(C)(=O)=O)nc(-c2ccc(F)cc2)c1/C=C/C(O)CC(O)CC(=O)O` (stereo not drawn), in assay [7], the Potency entry is “inactive”.

On to `C[N+]1(C)[C@@H]2CC(OC(=O)C(O)(c3cccs3)c3cccs3)C[C@H]1[C@@H]1O[C@@H]12` (stereo partly drawn), for which, in assay [7], the Potency result was “inactive”.

As for `CC(=O)Nc1c(I)c(C(=O)O)c(I)c(N(C)C(C)=O)c1I`, the Potency result in assay [7] was “inactive”.

On to `CNC(=O)[C@H](Cc1c[nH]c2ccccc12)NC(=O)[C@@H](CC(=O)NO)CC(C)C`, for which the Potency entry in assay [7] was “inactive”.

For `CCCCC/C=C\C/C=C\C/C=C\CCCCC(=O)O`, the Potency result in assay [7] was “inactive”.

For `CC/C=C\C/C=C\C/C=C\C/C=C\C/C=C\CCCC(=O)O`, in assay [7], the Potency entry was “inactive”.

On to `CC1CC(OC(=O)C(O)c2ccccc2)CC(C)(C)C1` (stereo not drawn), for which the Potency entry in assay [7] is “inactive”.

In the case of `N[C@@H](Cc1cc(I)c(Oc2ccc(O)c(I)c2)c(I)c1)C(=O)O`, in assay [7], the Potency entry was “inactive”.

On to `CC(=O)c1ccc2c(c1)N(CCCN1CCN(CCO)CC1)c1ccccc1S2`, for which the Potency result in assay [7] was “inactive”.

In the case of `CSc1nc2cc(Oc3cccc(Cl)c3Cl)c(Cl)cc2[nH]1`, the Potency entry in assay [7] was “inactive”.

With `OB(O)O`, the Potency result in assay [7] was “inactive”.

Regarding `CN(C)C(=O)CCSC(SCCC(=O)O)c1cccc(/C=C/c2ccc3ccc(Cl)cc3n2)c1` (stereo not drawn), the Potency result in assay [7] was “inactive”.

Turning to `O=C(NNCS(=O)(=O)O)c1ccncc1`, the Potency result in assay [7] was “inactive”.

Consider `CC(=O)Nc1ccc(OC(=O)c2ccccc2O)cc1`, for which the Potency entry in assay [7] is “inactive”.

Consider `COC(=O)CCC[N+](C)(C)C`, for which the Potency result in assay [7] is “inactive”.

Take `NC(=O)Oc1ccc(Cc2ccccc2)cc1`: the Potency entry in assay [7] was “inactive”.

Take `Cc1cc(C(=O)NCCc2ccc(S(=O)(=O)NC(=O)NN3CCCCCC3)cc2)no1`: the Potency result in assay [7] was “inactive”.

Regarding `CC(C)Cc1ccc([C@@H](C)C(=O)NS(C)(=O)=O)cc1`, the Potency result in assay [7] was “inactive”.

As for `O=C(CCCN1CCN2CCCC2C1)c1ccc(F)cc1` (stereo not drawn), the Potency entry in assay [7] was “inactive”.

For the compound `COc1ccc(C[C@H](C)NC[C@@H](O)c2ccc(O)c(NC=O)c2)cc1`, the Potency result in assay [7] is “inactive”.

As for `C[C@H](CCCC(C)(C)O)[C@H]1CC[C@H]2[C@@H]3CC=C4C[C@@H](O)CC[C@]4(C)[C@H]3CC[C@]12C`, the Potency result in assay [7] was “inactive”.

Regarding `CCCCCc1ccc(C)cc1O`, the Potency result in assay [7] is “inactive”.

For the compound `CCOc1cc(-c2nccc3cc(OC)c(OC)cc23)cc(OCC)c1OCC`, the Potency entry in assay [7] was “inactive”.

For the compound `Cc1cccc(Nc2ncccc2C(=O)O)c1C`, the Potency entry in assay [7] was “inactive”.

Consider `CC1CCC(NC(=O)N(CCCl)N=O)CC1` (stereo not drawn), for which the Potency entry in assay [7] was “inactive”.

As for `[O]=[Bi][O][Bi]=[O]`, the Potency result in assay [7] was “inactive”.

Consider `COc1ccc(C(=O)CCC(=O)O)c2ccccc12`, for which the Potency result in assay [7] is “inactive”.
